Rows were chosen to be rich in hits. Some 6.5% of all compounds tested hit in one or more screens of this group.
Vaccinia Venus – vaccinia inhibition (Venus reporter); AID 720580; Potency, µM (titrated, usually from 36.5 µM), without a hit: at the highest dose activity change, negative = inhibition, actives largely listed as inhibitors; Vaccinia virus Venus reporter expression, fluorescence; 0.46% of 330,000 active; calls by dose curve; tested in A549 cells; further: potency means the concentration at half of the fitted maximal effect; nearly all actives have a fitted effect of over 30% in size
HCMV antiviral – blocks human cytomegalovirus replication; HFF cells, HCMV-luciferase reporter, 72 h; active compounds read low; activity change, negative = inhibition, % at 57.5 µM; 4.5% of 410,000 active; in the data active means activity change below about -60%; inconclusive means no clear call, values can overlap the other calls; inactive means above about -39%
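Inhibition of viral replication was scored as loss of reporter luminescence in HFFs infected with HCMV-luciferase (MOI 1 PFU/cell) for 72 h; compounds tested at 2 doses, normalized to buffer and Salinomycin controls.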
LASV entry inh – Lassa virus entry inhibition; Potency, µM (series often up to 37.9 µM), for inactives: at the highest dose activity change, negative = inhibition, most hits filed as inhibitors; 1.2% of 300,000 active; Lassa virus pseudotype entry inhibition, cell reporter; calls by dose curve; tested in HEK293 cells; further: potency means the concentration at half of the fitted maximal effect; nearly all actives have a fitted effect of over 50% in size
MARV entry inh – blocks Marburg virus binding to or entry into cells; Marburg virus pseudotyped entry inhibition, cell reporter; Potency, µM (highest dose often 37.8 µM), inactives show at the highest dose activity change, negative = inhibition, actives largely listed as inhibitors; 1.8% of 300,000 active; AID 540276; calls by dose curve; tested in HEK293 cells; further: potency means the concentration at half of the fitted maximal effect
Vaccinia mCherry – vaccinia inhibition (mCherry reporter); Vaccinia virus mCherry reporter infection, fluorescence; Potency, µM (top dose mostly 36.5 µM), without a hit: top-dose activity change, negative = inhibition, actives largely listed as inhibitors; 0.63% of 310,000 active; AID 720579; calls by dose curve; tested in A549 cells; further: potency means the concentration at half of the fitted maximal effect; nearly all actives have a fitted effect of over 35% in size
FMDV antiviral – blocks foot and mouth disease virus | FMDV antiviral cell-based qHTS | Potency, µM (series often up to 57.9 µM), for inactives: top-dose activity change, negative = inhibition, usual class: inhibitors | 1.2% of 410,000 active; calls by dose curve; tested in HEK293T cells; further: read-out not given here; potency means the concentration at half of the fitted maximal effect; nearly all actives have a fitted effect of over 45% in size
* marks the source's active call; other numbers are inactive results; i = inactive; ? = inconclusive; . = not tested or not shown; [ ] = remark or other dose. On the % scale 0 is the no-effect control and ±100 the full control effect.

SMILES	Vaccinia Venus	HCMV antiviral	LASV entry inh	MARV entry inh	Vaccinia mCherry	FMDV antiviral
CSc1ccc(/C=C/C(=O)c2ccc(O)cc2)cc1	?	-5	-32%	-20%	11µM*	-36%
O=C(O)c1ccccc1N/N=C\c1ccnc2ccccc12	-13%	?	?	4µM*	.	10µM*
COc1ccc(C(=O)C(CN2CCCC2)c2ccccc2)cc1 (stereo not given)	?	-95*	?	?	11µM*	16µM*
Cc1ccc(/C=N/Nc2nc(N3CCCCC3)nc(N3CCCCC3)n2)o1	-7%	-36	?	1%[46.1 µM]	-3%	-18%
CC(C)(C)CC(=O)Nc1nnc(C(F)(F)F)s1	-10%	-19	2%	16%	-15%	-8%
CCOC(=O)c1ccc(N2C(=O)c3[nH]nc(-c4ccc(C)cc4)c3C2c2ccc(O)cc2)cc1 (stereo not given)	-25%	-74*	?	10µM*	-29%	32µM*
COCCNC(=O)CCCn1c(SCC(=O)Nc2cccc(C)c2)nc2c(sc3ccccc32)c1=O	-4%	?	-14%[46.1 µM]	0%[46.1 µM]	-5%	-9%
CN(C)CCCN(C(=O)/C=C/c1cccs1)c1nc2c(F)cccc2s1	10µM*	?	?	?	10µM*	?
COc1ccc(OC)c(NC(=O)c2cc(-c3ccc(C)cc3O)n[nH]2)c1	.	5	-6%	5%	.	8%
CCOc1ccc(-c2nnc3sc(COc4ccc(Cl)cc4)nn23)cc1	-10%	-12	-23%	-1%[46.1 µM]	.	-21%
Cc1cc(N2CCCCC2)nc2ccc(NC(=O)c3cccc(Cl)c3)cc12	-14%	-62*	4%[46.1 µM]	.	-14%	-4%
Cc1ccc2nc(/C(C#N)=C\c3ccc(N4CCCCC4)c([N+](=O)[O-])c3)[nH]c2c1	-12%	-62*	?	?	?	.
ON=C1c2ccccc2-c2ccc(F)cc21	-23%	22	14%	3%	?	6%
CC1CN(C(=O)Nc2ccc(C(=O)NCc3cccc(F)c3)cc2)c2ccccc2S1 (stereo not given)	-13%	6	-27%[46.1 µM]	-12%[46.1 µM]	-7%	-17%
CC1CN(S(=O)(=O)c2ccc(C(=O)Nc3nnc(-c4ccc5c(c4)CCCC5)o3)cc2)CC(C)O1 (stereo not given)	?	-13	.	0%	8.9µM*	-28%
O=C(Nc1ccc(F)cc1)C1CCN(c2ncnc3c2nc2n3CCCCC2)CC1	.	-9	.	.	.	-9%
O=C(Nc1ccc2c(c1)CCCN2C(=O)c1cccs1)c1ccccc1	-11%	-36	?	?	-7%	-15%
CCCNC(=O)c1ccc(Cn2c(=O)c3cccn3c3cccnc32)cc1	-5%	-23	16%[46.1 µM]	.	-13%	0%
COc1c2ccccc2nn1-c1ccc(I)cc1	.	66	.	.	.	.
Cc1cc(C)n(-c2ccc(C(=O)OCC(=O)N(CC(C)C)C3CCS(=O)(=O)C3)cc2)n1 (stereo not given)	.	-86*	-2%	21%	.	21%
Cn1cccc1/C=N/n1c(-c2ccccc2)n[nH]c1=S	11%	10	?	?	6%	-6%
CN(C)S(=O)(=O)c1cccc(NC(=O)c2ccc(S(=O)(=O)N3CCCCC3)cc2)c1	-27%	-22	-3%	?	?	-29%
CCOc1ccc(-c2cc(C(=O)NCc3ccc(OCC)c(OC)c3)[nH]n2)cc1	-2%	-5	7%[46.1 µM]	.	-1%	-22%
Cc1ccn(-c2n[nH]c(C)c2[N+](=O)[O-])n1	-4%	-14	10%	?	i	-21%
O=C(Nc1cc(Cl)cc(Cl)c1)c1ccc(F)c(S(=O)(=O)N2CCCCCC2)c1	-14%	41	?	.	-13%	?
SMILES	Vaccinia Venus	HCMV antiviral	LASV entry inh	MARV entry inh	Vaccinia mCherry	FMDV antiviral
Cc1ccccc1NC(=O)c1sc2nc3n(c(=O)c2c1C)N=C(c1ccccc1)CS3	-13%	23	-5%[46.1 µM]	-9%[46.1 µM]	-12%	6%
O=C(CCN1CC2CCC(CC2)C1)c1cccs1	-7%	20	-13%	-4%	i	25µM*
COc1cc2c(cc1OC)-c1c(OC)c(OC)c(OC)c3ccnc(c13)C2=O	?	.	?	18µM*	?	?
Cc1coc2c(C)c3oc(=O)c(CC(=O)NCCc4ccc(Cl)cc4)c(C)c3cc12	4%	1	?	2%[46.1 µM]	-9%	-12%
COc1ccc(C(=O)Nc2ccc3[nH]ccc3c2)cc1	-25%	42	1.4µM*	?	?	8.9µM*
COCc1c(C(=O)OCC(=O)N2c3ccccc3NC(=O)C2(C)C)oc2ccccc12	.	7	-8%	?	.	25µM*
O=S(=O)(c1ccccc1F)N1CCN(c2nc(-c3cccs3)nc3ccccc23)CC1	-18%	.	.	.	-6%	.
O=C(NCCSc1c(-c2ccc(Br)cc2)[nH]c2ccccc12)c1ccc(S(=O)(=O)N2CCOCC2)cc1	-20%	-25	-23%[46.1 µM]	?	-15%	-17%
CC(/C=N/Nc1nc2ccccc2[nH]1)=C\c1ccccc1	.	-26	?	7.3µM*	.	3%
Cc1cc(NC(=O)c2ccc3c(c2)N(Cc2cccc(Cl)c2)C(=O)c2ccccc2S3(=O)=O)ccc1Br	-8%	-8	6%[46.1 µM]	?	-11%	-1%
Cc1cccc(CSC(=N)N)c1	-17%	-63*	-26%	?	i	0%
Oc1ccccc1Cn1c(-c2ccccc2O)nc2ccccc21	.	17	-9%	8%	.	-13%
CCC[C@H]1[C@@H](NS(=O)(=O)c2ccc(OC)cc2)CC[C@@]23CCCN2C(=O)CCC[C@@H]13	.	-25	.	.	.	.
Cc1ccc(S(=O)(=O)N2CCN(C(=O)CCN3C(=O)c4ccccc4C3=O)CC2)cc1C	-10%	-62*	-12%	?	i	-27%
Nc1nc2c(ncn2C2CC(O)C(CO)O2)c(=O)[nH]1 (stereo not given)	-2%	.	.	.	-14%	21%
Cc1ccc(NC(=S)/C(C#N)=C2/Nc3ccccc3S2)cc1	?	-79*	.	.	?	?
c1cncc(Nc2nc(-c3ccncc3)cs2)c1	.	12	5%	?	.	7%
Cn1cnnc1Sc1ccc(/C=C/C(=O)c2ccc(O)cc2)cc1[N+](=O)[O-]	.	-101*	.	.	.	?
C[C@H]1[C@H](O)[C@@H](N=[N+]=[N-])CCO[C@H]1c1ccccc1	.	.	.	-12%[14.2 µM]	.	.
Cc1nc2scc(-c3ccc(C(C)C)cc3)c2c(=O)n1N	-12%	-62*	12%	?	-12%	?
COc1cc2nc(C)sc2cc1SC	.	20	13%	-2%	.	-3%
Cc1ccc2nc(SCC(=O)N3CCOc4ccc(CN5C[C@@H](C)O[C@@H](C)C5)cc4C3)[nH]c2c1	-3%	.	.	.	-13%	-3%

Source: PubChem
